Among the data in PubChem BioAssay (NCATS) are Potency values, retold here.

Molecules are shown by their SMILES. Inconclusive results are not listed. Active and inactive are the calls of the source. Calls come from the whole dose curve; as a rule, active = well fitted inhibition curve with a large enough effect; inconclusive = small, poorly fitted or top-dose-only effect; inactive = flat fitted curve, though single readings scatter. Peptide text beside a SMILES is read from it.

Test in all cases: qHTS profiling for inhibitors of Plasmodium falciparum proliferation (AID 504749); note: nearly all actives have a fitted effect of over 60% in size
What all share (settings): P. falciparum in erythrocytes, SYBR Green DNA, 72 h; series mostly up to 12.8 µM
A general note: qHTS replaces the single test concentration by a dilution series.

In one assay the test system is 3D7. A digest of the protocol: (§1)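 Fluorescence of SYBR Green-bound parasite DNA, read at 485/535 nm, served as the growth measure. Infected erythrocytes were cultured with compound 72 h; artemisinin (0.29 uM) and DMSO wells defined the normalization range.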
For a further assay, the system named is AA1029. In a few lines: as §1
Another assay deals with ATS189. A digest of the protocol: as §1
Another assay concerns CP185. In a few lines:
as §1

The next assay deals with CP192. A digest of the protocol:
as §1

In another assay the test system is CP201. In a few lines: as §1
A further assay concerns CP238. In a few lines: as §1
In another assay the test system is CP250. In a few lines: as §1
In the next assay the test system is CP262. A digest of the protocol: as §1
The subject of a further assay is CP265. In a few lines:
as §1

In another assay the test system is CP268. In a few lines: as §1
The test system of another assay is CP291. In a few lines: as §1
The test system of the next assay is CP315. In a few lines: as §1
The test system of a further assay is DIV30. In a few lines: as §1
Another assay has as its system JCK. A digest of the protocol:
as §1

For another assay, the system named is PAD. In a few lines:
as §1

The next assay has as its system PC26. A digest of the protocol: as §1
The next assay has as its system SC27B. In a few lines:
as §1

In another assay the test system is TAB109. In a few lines: as §1
Potency is the fitted concentration of half-maximal effect.

For the molecule `OCC1O[C@H](OC2C(CO)O[C@@](O)(CO)C2O)C(O)C(O)C1O` (stereo partly specified), the Potency result with 3D7, in the assay with AA1029, in the assay on ATS189, with CP185, in the assay on CP192 and in the assay with CP201 was “inactive” throughout. Besides, the Potency result with CP238, with CP250, in the assay on CP262, in the assay with CP265, in the assay on CP268 and in the assay on CP291 was “inactive” throughout. The Potency result with CP315, in the assay on DIV30, with JCK, in the assay with PAD, in the assay on PC26 and in the assay with SC27B was “inactive” throughout. For the same molecule, the Potency entry in the assay with TAB109 is “inactive”.
Consider `CCCCCCCCCc1ccc(OCCOCCOCCOCCOCCOCCOCCOCCOCCO)cc1`, for which the Potency result in the assay on AA1029, in the assay with CP185, in the assay with CP192, in the assay with CP201, in the assay with CP238 and in the assay with CP250 was “inactive” in each case. The Potency entry with CP262, with CP265, in the assay with CP268, in the assay with CP291, in the assay with CP315 and with DIV30 was “inactive” throughout. In addition, the Potency result in the assay with JCK and in the assay with TAB109 was “inactive” in each case.
With `NC(CCC(=O)N[C@@H](CS)C(=O)NCC(=O)O)C(=O)O` (stereo partly specified), the Potency in the assay on 3D7 was 6.31 µM (active); with ATS189, 8.91 µM (active); in the assay on CP265 it was 7.94 µM (active); in the assay on DIV30, 12 µM (active); with PAD, 6.31 µM (active); in the assay on PC26 it was 12 µM (active). For the same molecule, the Potency in the assay on TAB109 is 4.47 µM (active). For the same molecule, the Potency entry with CP201, in the assay with CP262 and in the assay with CP315 was “inactive” in each case.
With `CCC(C)C(=O)OC1CCC=C2C=CC(C)C(CCC3CC(O)CC(=O)O3)[C@@H]21` (stereo partly specified), the Potency entry with 3D7, with AA1029, with ATS189, in the assay on CP185, with CP192 and with CP201 was “inactive” each time. The Potency result in the assay with CP238, in the assay with CP250, in the assay on CP262, with CP265, in the assay with CP268 and with CP291 was “inactive” each time. In addition, the Potency result in the assay on CP315, in the assay with DIV30, with JCK, with PAD, with PC26 and in the assay on SC27B was “inactive” throughout. For the same molecule, the Potency result in the assay on TAB109 was “inactive”.
Regarding `COc1ccc2cc(C(C)CO)ccc2c1` (stereo unspecified), the Potency result with 3D7, in the assay on AA1029, in the assay with ATS189, with CP185, with CP192 and in the assay with CP201 was “inactive” in each case. For the same molecule, the Potency entry in the assay with CP238, in the assay with CP250, in the assay on CP262, with CP265, in the assay with CP268 and in the assay with CP291 was “inactive” each time. Further, the Potency entry in the assay with CP315, in the assay with DIV30, in the assay with JCK, in the assay with PAD, in the assay on PC26 and in the assay with SC27B was “inactive” throughout. Moreover, in the assay on TAB109, the Potency result is “inactive”.
For the molecule `CNC1CC(N)[C@H](O)[C@@H](O[C@@H]2OC(CO)C3OC4(OC(C(N)CO)C(O)C(O)C4O)O[C@@H]3[C@H]2O)C1O` (stereo partly specified), the Potency result with 3D7, in the assay with AA1029, in the assay with ATS189, in the assay with CP185, in the assay on CP192 and in the assay on CP201 was “inactive” each time. The Potency result with CP238, with CP250, with CP262, with CP265, with CP268 and in the assay on CP291 was “inactive” throughout. The Potency result in the assay on CP315, in the assay with DIV30, in the assay on JCK, in the assay on PAD, with PC26 and in the assay on SC27B was “inactive” in each case. In addition, the Potency result in the assay with TAB109 is “inactive”.
On to `CC(C)Oc1ccc2c(=O)cc(-c3ccccc3)oc2c1`, for which the Potency result in the assay on 3D7, in the assay on AA1029, with ATS189, with CP185, in the assay with CP192 and in the assay on CP201 was “inactive” throughout. Moreover, the Potency result in the assay on CP238, with CP262, in the assay with CP265, with CP268, in the assay on CP291 and in the assay with CP315 was “inactive” throughout. The Potency result with DIV30, in the assay on JCK, in the assay with PAD, in the assay on PC26, in the assay with SC27B and in the assay on TAB109 was “inactive” throughout.
As for `N[C@@H]1C(O)OC(CO)C(O)C1O` (stereo partly specified), the Potency result in the assay with 3D7, with AA1029, with ATS189, with CP185, in the assay on CP201 and in the assay with CP238 was “inactive” throughout. Besides, the Potency entry with CP250, in the assay on CP265, with CP268, in the assay with CP291, in the assay with CP315 and in the assay on DIV30 was “inactive” in each case. The Potency entry in the assay with JCK, with PAD, in the assay on PC26, in the assay with SC27B and in the assay on TAB109 was “inactive” each time.
For `CCCC(=O)O[C@]1(C(=O)CO)CCC2[C@@H]3CCC4=CC(=O)CC[C@]4(C)C3C(O)C[C@]21C` (stereo partly specified), the Potency result in the assay on 3D7, in the assay with AA1029, with ATS189, in the assay on CP185, in the assay on CP192 and with CP201 was “inactive” each time. Moreover, the Potency entry in the assay with CP238, in the assay on CP250, with CP262, in the assay on CP265, in the assay on CP268 and with CP291 was “inactive” each time. Also, the Potency entry with CP315, with DIV30, in the assay with JCK, in the assay on PAD, in the assay on PC26 and in the assay on SC27B was “inactive” each time. Besides, in the assay on TAB109, the Potency result is “inactive”.
As to `CN(C)CCc1c[nH]c2ccc(CC3COC(=O)N3)cc12` (stereo unspecified), the Potency result in the assay on 3D7, with AA1029, with ATS189, in the assay on CP185, with CP192 and in the assay on CP201 was “inactive” throughout. Moreover, the Potency entry in the assay with CP238, in the assay with CP250, with CP265, in the assay with CP268, in the assay on CP291 and with CP315 was “inactive” throughout. In addition, the Potency result in the assay on DIV30, with JCK, with PAD, in the assay with PC26, in the assay on SC27B and with TAB109 was “inactive” throughout.
As for `COC(=O)C(Cc1ccccc1)NC(=O)C(N)CC(=O)O` (stereo not drawn) (H-Asp-Phe-OMe; configuration not given here), the Potency result in the assay on 3D7, with AA1029, in the assay with ATS189, in the assay with CP185, in the assay with CP192 and in the assay with CP201 was “inactive” in each case. Further, the Potency result in the assay with CP238, in the assay on CP250, in the assay with CP262, in the assay on CP265, in the assay with CP268 and in the assay on CP291 was “inactive” throughout. The Potency result in the assay on CP315, with DIV30, with JCK, in the assay on PAD, in the assay with PC26 and with SC27B was “inactive” each time. In addition, in the assay with TAB109, the Potency entry was “inactive”.
